Active and inactive are the calls of the source. Rule for the calls: active = hit-call score of the fitted dose curve at least 0.9, where 1 is the maximum; inconclusive = response in the unintended direction; inactive = score below 0.9.

The experiment is described as follows: CPHEA_Stoker_NIS_Cytotoxicity: Cytotoxicity Assessment for CPHEA's Radioactive Iodide Uptake (RAIU) Assay for Sodium/Iodide Symporter (NIS) Inhibition, Stoker and Laws Labs (AID 2283897).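 For AC50: active means loss of ATP signal versus DMSO meaning cytotoxicity.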 As for the experimental part:
CPHEA_Stoker_NIS is a cell-based, single-readout assay that uses hNIS-HEK293T-EPA, a novel human kidney cell line expressing human NIS, with measurements taken at 2 hours after chemical dosing in a 96-well plate. This radioactive iodide uptake (RAIU) assay is used to identify inhibitors of NIS-mediated iodide uptake. A parallel cytoxicity assay (Cell Titer Glo, Promega) was also run in the same cell line.CPHEA_Stoker_NIS_Cytotoxicity is one of 2 assay components measured from the CPHEA_Stoker_NIS assay. It is designed to make measurements of atp content, a form of viability reporter, as detected with bioluminescence signals by Luciferase-coupled ATP quantitation technology.Data from the assay component CPHEA_Stoker_NIS_Cytotoxicity was analyzed at the endpoint, CPHEA_Stoker_NIS_Cytotoxicity, in the positive analysis fitting direction relative to DMSO as the negative control and baseline of activity. Using a type of viability reporter, measures of ATP content for loss-of-signal activity can be used to understand the viability. To generalize the intended target to other relatable targets, this assay endpoint is annotated to the cell cycle intended target family, where the subfamily is cytotoxicity.
hNIS-HEK293T-EPA cells were seeded with a MultiFlo FX dispenser (BioTek, Winooski, VT) into ScintiPlate-96 microplates (Perkin Elmer, Waltham, MA) at a density of 4.0x10^4 cells per well in 200uL growth media and incubated for 40 hours before experimentation. On day of the assay, carrier-free 125I (Perkin-Elmer, Waltham, MA; specific activity: 17.4Ci/mg) was diluted with Hanks' balanced salt solution (Sigma, St. Louis, MO) supplemented with 10mM HEPES (uptake buffer; pH 7.4) at 5uCi/mL (288pg 125I/mL uptake buffer; 2.30nM). The assay was initiated by washing cells twice with 200uL uptake buffer using a 96-well Tecan HydroSpeed plate washer (Tecan, Mannedorf, Switzerland). Uptake buffer (59.7uL) was then added back to each well. Chemical samples (350nL at 200X) were administered using the HDR tool as previously described to achieve a 1X chemical/0.5% final DMSO concentration with subsequent addition of 10uL of 125I dilution (final [125I]: 329pM; 2.88pg/well) for a final reaction volume of 70uL/well. Cells were incubated at room temperature for 2 hours and then washed twice with 200uL ice cold uptake buffer. All uptake buffer was aspirated from wells, plates were sealed, and read on a MicroBeta2 plate reader (Perkin Elmer, Waltham, MA) using a detection protocol to measure CPM corresponding to intracellular 125I concentration. Each chemical concentration (0.001, 0.01, 0.1, 1.0, 10, and 100uM) was assayed in triplicate with three independent biological replicate plates (3 sequential cell passages). Additionally, a concentration response of NaClO4 (0.001, 0.01, 0.1, 1.0, 10, and 100uM) served as a positive control inhibition curve on each RAIU assay plate. DMSO control wells were assayed on each plate as a measure of maximum iodide uptake for normalization and determination of intra- and inter-assay variation. (Toxicol In Vitro, 2017, 40:66-78).
In the case of `Cc1cc2c(cc1C(F)(F)F)N(C(=O)Nc1ccc(Oc3cccnc3C)nc1)CC2`, the AC50 (commonly the concentration giving half of the maximal activity seen) was 8.93 µM (active). Same read-out and setting: in the case of `O=C1c2ccccc2C(=O)N1CCc1noc(-c2ccc(CN3CCCCCC3)s2)n1` it was 11.5 µM (active). For `OC12N=C(c3ccccc3)SC1Cc1cc(Cl)ccc12` (stereo unspecified), the result was inactive.

For `Clc1ccccc1C(c1ccccc1)(c1ccccc1)n1ccnc1`, the AC50 is 9.92 µM (active). Same read-out and setting: in the case of `CC(C)(c1cc(Br)c(O)c(Br)c1)c1cc(Br)c(O)c(Br)c1` it was 13.6 µM (active). For the compound `CCCCCc1ccc(N)cc1`, the outcome was inactive. With `CC(C)(C)c1cc(/C=C2\SC(N)=NC2=O)cc(C(C)(C)C)c1O`, the AC50 was 4.96 µM (active). Still for that read-out and setting: as for `CC(=O)N1CCN(c2ccc(OC[C@H]3CO[C@](Cn4ccnc4)(c4ccc(Cl)cc4Cl)O3)cc2)CC1`, the figure is 9.92 µM (active). As for `Clc1cc(Cl)c2c(c1)N=C1CCCCCN1C2`, the result was inactive.

In the case of `CC(C)(O)c1ccc(CNC(=O)c2cccnc2Oc2ccc3nonc3c2)cc1`, the outcome was inactive.

On to `CN(C)C(=O)C1(N2CCCCC2)CCN(CC[C@@]2(c3ccc(Cl)c(Cl)c3)CN(C(=O)c3ccccc3)CCO2)CC1`, for which the result was inactive. With `CN(C)c1ccc(C(=C2C=CC(=[N+](C)C)C=C2)c2ccc(N(C)C)cc2)cc1`, the AC50 was 5.35 µM (active). On to `CCCCCCCCOC(=O)c1cc(O)c(O)c(O)c1`, for which the outcome was inactive. In the case of `CN1C(=O)N(c2ccccc2Br)Cc2cnc(Nc3ccc4c(c3)OCC(CO)O4)nc21` (stereo unspecified), the outcome was inactive. Regarding `CCOC(=O)O[C@H](C)OC(=O)c1ccc2c(c1)cc(C(=O)NC1CCN(C(C)C)CC1)n2Cc1cc(-c2ccc(Cl)s2)on1`, the concentration at half-maximal activity (AC50) is 9.92 µM (active). `O=C(OCCCCCCOC(=O)c1ccccc1)c1ccccc1`: the result was inactive. Same read-out and setting: as for `CCN(Cc1cccnc1)C(=O)c1cccc(Cl)c1[C@]1(C)C(=O)N(Cc2ccc(OC)cc2OC)c2ccc(Cl)cc21`, the entry is “inactive”. Turning to `NCc1cccc(C2CCN(C(=O)c3ccc(C#Cc4ccccc4F)o3)CC2)c1`, the AC50 is 16.3 µM (active). As for `CCCCCCCCCCCC[N+](C)(C)C`, the result was inactive. In the case of `CC/C(=C(/CC)c1ccc(O)cc1)c1ccc(O)cc1`, the AC50 is 9.92 µM (active). For the compound `O=c1[nH]sc2ccccc12`, the outcome was inactive. Turning to `CCCCOC(=O)CC(CC(=O)OCCCC)(OC(C)=O)C(=O)OCCCC`, the result was inactive.

On to `Cc1c2ccccc2c(C)c2c1ccc1ccccc12`, for which the outcome was inactive.

On to `CC(C)(C)c1csc(-c2cc3cc(OCc4ccccc4CC(=O)O)ccc3o2)n1`, for which the concentration at half-maximal activity (AC50) is 9.92 µM (active).

Take `Cc1oc2c(NC(=O)c3c(Cl)cccc3Cl)cccc2c1C(C)(C)O`: the result was inactive.

Turning to `O=C(O)Cc1cc(I)c(Oc2ccc(O)c(I)c2)c(I)c1`, the outcome was inactive. Still for that read-out and setting: as for `CCCCOC(=O)c1ccc(O)cc1`, the entry is “inactive”.

`CN(C[C@@H](CC[N+]12CCC(C3CCCCC3)(CC1)CC2)c1ccc(Cl)c(Cl)c1)C(=O)c1cc(C(F)(F)F)cc(C(F)(F)F)c1`: the AC50 is 10.5 µM (active). As for `COc1cc(C(=O)NC2CCN(C)CC2)ccc1Nc1ncc2c(n1)N(C1CCCC1)CC(F)(F)C(=O)N2C`, the outcome was inactive. Same read-out and setting: in the case of `CCN(CC)C(=O)c1cc(S(=O)(=O)Cc2ccccc2)c(N2CCC(c3ccccc3)CC2)cc1N(CC)CCN(C)C` it was “inactive”.

With `O=C(Nc1ccc(Cl)cc1)Nc1ccc(Cl)c(Cl)c1`, the result was inactive.
